About 8,800 targets were measured; listed, in parts, are those with a hit and a random draw of the rest. About 0.5% of all pairs of compound and target were hits.
Experiments:
Experiment in all cases: log2 fold change, soluble protein after heating vs DMSO (PISA); higher = thermal stabilisation; K562 lysate, 10 uM; active = over 0.2 and 3.5 SD of the protein, either way, in both replicates (recomputed)
erlotinib = compound: C#Cc1cccc(Nc2ncnc3cc(OCCOC)c(OCCOC)cc23)c1 [erlotinib]
Summary of the method: (§1)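 Soluble protein was defined as the supernatant remaining after 21,000xg for 90 min, following pooling of heated aliquots and adjustment to 0.5% NP-40 at 4°C. Before that, crude K562 extract at 1 mg/mL protein in PBS pH 7.4 with 1 mM MgCl2 was treated with 10 μM compound for 30 min and heated for 3 min across 48°C-58°C. Quantification used TMTpro 16plex LC-MS/MS with channel sums equalised, and values are log-two fold changes in thermal stability relative to solvent controls from duplicates.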

[1] = compound: C/C(=N\NC(=O)C1=CC(=CC=C1)S(=O)(=O)N2CCOCC2)/C3=C(C=CC(=C3)Cl)O
Summary of the method: as §1

[2] = compound: C1=CC(=CC=C1C2=NC3=C(N2)C=C(C=C3)C(=O)N)OC4=CC=C(C=C4)Cl
Summary of the method: as §1

[3] = compound: C1=CC2=C(C=CC(=C2)/C=C\3/C(=O)NC(=NCC4=CC=CS4)S3)N=C1
Summary of the method: as §1

[4] = compound: C1=CC2=NC=CN=C2C=C1/C=C/3\C(=O)NC(=O)S3
Summary of the method: as §1

[5] = compound: C1=CC=C(C=C1)C2=NC(=C(N2)C3=CC=NC=C3)C4=CC(=C(C=C4)Cl)O
Summary of the method: as §1

[6] = compound: C1=CC=C2C(=C1)C3=NNC4=CC=CC(=C43)C2=O
Summary of the method: as §1

[7] = compound: C1CCN(C1)C(=O)NC2=CC=CC(=C2)NC3=NC=C(C(=N3)NCCC4=CN=CN4)Br
Summary of the method: as §1

[8] = compound: C1CN(CCC1(CC2=CC=C(C=C2)Cl)N)C3=NC=NC4=C3C=CN4
Summary of the method: as §1

IRAK-1-4 Inhibitor I = compound: C1COCCN1CCN2C3=CC=CC=C3N=C2NC(=O)C4=CC(=CC=C4)[N+](=O)[O-] [IRAK-1-4 Inhibitor I]
Summary of the method: as §1

Measured: log2 fold change

CANX isoform 2 (UniProt P27824)
inactive: erlotinib 0.007 | [1] -0.027 | [2] 0.048 | [3] 0.004 | [4] 0 | [5] -0.007 | [6] -0.042 | [7] 0 | [8] 0.013 | IRAK-1-4 Inhibitor I 0.003

C12orf45 (UniProt Q8N5I9)
inactive: erlotinib -0.038 | [1] -0.113 | [2] 0.027 | [3] 0.009 | [4] -0.037 | [5] 0.009 | [6] 0.009 | [7] -0.018 | [8] 0.009 | IRAK-1-4 Inhibitor I -0.002

CAMK2G isoform 8 (UniProt Q13555)
UniProt Q13555, sequence (Q13555 whole entry, looked up): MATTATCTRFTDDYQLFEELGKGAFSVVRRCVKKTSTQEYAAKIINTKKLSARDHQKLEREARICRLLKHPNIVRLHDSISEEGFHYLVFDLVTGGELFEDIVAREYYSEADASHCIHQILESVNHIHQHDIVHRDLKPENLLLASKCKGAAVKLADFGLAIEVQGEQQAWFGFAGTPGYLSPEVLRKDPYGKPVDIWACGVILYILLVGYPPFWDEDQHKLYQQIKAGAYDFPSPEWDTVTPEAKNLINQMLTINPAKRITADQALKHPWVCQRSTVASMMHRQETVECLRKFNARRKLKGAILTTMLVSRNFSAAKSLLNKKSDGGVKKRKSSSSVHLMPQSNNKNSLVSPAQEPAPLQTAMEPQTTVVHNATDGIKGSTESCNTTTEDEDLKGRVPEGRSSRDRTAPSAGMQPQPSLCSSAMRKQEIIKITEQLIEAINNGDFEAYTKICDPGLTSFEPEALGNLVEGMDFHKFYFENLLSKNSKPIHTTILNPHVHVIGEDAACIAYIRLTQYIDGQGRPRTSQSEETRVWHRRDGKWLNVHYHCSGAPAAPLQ
inactive: erlotinib 0.009 | [1] -0.193 | [2] 0.027 | [3] -0.094 | [4] 0.018 | [5] -0.027 | [6] 0.116 | [7] 0.026 | [8] 0.044 | IRAK-1-4 Inhibitor I 0.036

CCPG1 isoform 5 (UniProt Q9ULG6)
inactive: erlotinib -0.014 | [1] 0.08 | [2] 0.082 | [3] 0.017 | [4] 0.024 | [5] 0.067 | [6] -0.119 | [7] 0.019 | [8] 0.053 | IRAK-1-4 Inhibitor I -0.03

BRD4 (UniProt O60885)
inactive: erlotinib -0.001 | [1] -0.011 | [2] 0.059 | [3] 0.013 | [4] -0.007 | [5] 0.05 | [6] -0.061 | [7] -0.016 | [8] 0.032 | IRAK-1-4 Inhibitor I 0.028

BORCS5 (UniProt Q969J3)
inactive: erlotinib -0.014 | [1] -0.027 | [2] 0.016 | [3] 0.015 | [4] -0.036 | [5] -0.017 | [6] -0.012 | [7] 0.029 | [8] 0.128 | IRAK-1-4 Inhibitor I 0.004

ATM (UniProt Q13315)
UniProt Q13315, sequence (Q13315 whole entry, looked up): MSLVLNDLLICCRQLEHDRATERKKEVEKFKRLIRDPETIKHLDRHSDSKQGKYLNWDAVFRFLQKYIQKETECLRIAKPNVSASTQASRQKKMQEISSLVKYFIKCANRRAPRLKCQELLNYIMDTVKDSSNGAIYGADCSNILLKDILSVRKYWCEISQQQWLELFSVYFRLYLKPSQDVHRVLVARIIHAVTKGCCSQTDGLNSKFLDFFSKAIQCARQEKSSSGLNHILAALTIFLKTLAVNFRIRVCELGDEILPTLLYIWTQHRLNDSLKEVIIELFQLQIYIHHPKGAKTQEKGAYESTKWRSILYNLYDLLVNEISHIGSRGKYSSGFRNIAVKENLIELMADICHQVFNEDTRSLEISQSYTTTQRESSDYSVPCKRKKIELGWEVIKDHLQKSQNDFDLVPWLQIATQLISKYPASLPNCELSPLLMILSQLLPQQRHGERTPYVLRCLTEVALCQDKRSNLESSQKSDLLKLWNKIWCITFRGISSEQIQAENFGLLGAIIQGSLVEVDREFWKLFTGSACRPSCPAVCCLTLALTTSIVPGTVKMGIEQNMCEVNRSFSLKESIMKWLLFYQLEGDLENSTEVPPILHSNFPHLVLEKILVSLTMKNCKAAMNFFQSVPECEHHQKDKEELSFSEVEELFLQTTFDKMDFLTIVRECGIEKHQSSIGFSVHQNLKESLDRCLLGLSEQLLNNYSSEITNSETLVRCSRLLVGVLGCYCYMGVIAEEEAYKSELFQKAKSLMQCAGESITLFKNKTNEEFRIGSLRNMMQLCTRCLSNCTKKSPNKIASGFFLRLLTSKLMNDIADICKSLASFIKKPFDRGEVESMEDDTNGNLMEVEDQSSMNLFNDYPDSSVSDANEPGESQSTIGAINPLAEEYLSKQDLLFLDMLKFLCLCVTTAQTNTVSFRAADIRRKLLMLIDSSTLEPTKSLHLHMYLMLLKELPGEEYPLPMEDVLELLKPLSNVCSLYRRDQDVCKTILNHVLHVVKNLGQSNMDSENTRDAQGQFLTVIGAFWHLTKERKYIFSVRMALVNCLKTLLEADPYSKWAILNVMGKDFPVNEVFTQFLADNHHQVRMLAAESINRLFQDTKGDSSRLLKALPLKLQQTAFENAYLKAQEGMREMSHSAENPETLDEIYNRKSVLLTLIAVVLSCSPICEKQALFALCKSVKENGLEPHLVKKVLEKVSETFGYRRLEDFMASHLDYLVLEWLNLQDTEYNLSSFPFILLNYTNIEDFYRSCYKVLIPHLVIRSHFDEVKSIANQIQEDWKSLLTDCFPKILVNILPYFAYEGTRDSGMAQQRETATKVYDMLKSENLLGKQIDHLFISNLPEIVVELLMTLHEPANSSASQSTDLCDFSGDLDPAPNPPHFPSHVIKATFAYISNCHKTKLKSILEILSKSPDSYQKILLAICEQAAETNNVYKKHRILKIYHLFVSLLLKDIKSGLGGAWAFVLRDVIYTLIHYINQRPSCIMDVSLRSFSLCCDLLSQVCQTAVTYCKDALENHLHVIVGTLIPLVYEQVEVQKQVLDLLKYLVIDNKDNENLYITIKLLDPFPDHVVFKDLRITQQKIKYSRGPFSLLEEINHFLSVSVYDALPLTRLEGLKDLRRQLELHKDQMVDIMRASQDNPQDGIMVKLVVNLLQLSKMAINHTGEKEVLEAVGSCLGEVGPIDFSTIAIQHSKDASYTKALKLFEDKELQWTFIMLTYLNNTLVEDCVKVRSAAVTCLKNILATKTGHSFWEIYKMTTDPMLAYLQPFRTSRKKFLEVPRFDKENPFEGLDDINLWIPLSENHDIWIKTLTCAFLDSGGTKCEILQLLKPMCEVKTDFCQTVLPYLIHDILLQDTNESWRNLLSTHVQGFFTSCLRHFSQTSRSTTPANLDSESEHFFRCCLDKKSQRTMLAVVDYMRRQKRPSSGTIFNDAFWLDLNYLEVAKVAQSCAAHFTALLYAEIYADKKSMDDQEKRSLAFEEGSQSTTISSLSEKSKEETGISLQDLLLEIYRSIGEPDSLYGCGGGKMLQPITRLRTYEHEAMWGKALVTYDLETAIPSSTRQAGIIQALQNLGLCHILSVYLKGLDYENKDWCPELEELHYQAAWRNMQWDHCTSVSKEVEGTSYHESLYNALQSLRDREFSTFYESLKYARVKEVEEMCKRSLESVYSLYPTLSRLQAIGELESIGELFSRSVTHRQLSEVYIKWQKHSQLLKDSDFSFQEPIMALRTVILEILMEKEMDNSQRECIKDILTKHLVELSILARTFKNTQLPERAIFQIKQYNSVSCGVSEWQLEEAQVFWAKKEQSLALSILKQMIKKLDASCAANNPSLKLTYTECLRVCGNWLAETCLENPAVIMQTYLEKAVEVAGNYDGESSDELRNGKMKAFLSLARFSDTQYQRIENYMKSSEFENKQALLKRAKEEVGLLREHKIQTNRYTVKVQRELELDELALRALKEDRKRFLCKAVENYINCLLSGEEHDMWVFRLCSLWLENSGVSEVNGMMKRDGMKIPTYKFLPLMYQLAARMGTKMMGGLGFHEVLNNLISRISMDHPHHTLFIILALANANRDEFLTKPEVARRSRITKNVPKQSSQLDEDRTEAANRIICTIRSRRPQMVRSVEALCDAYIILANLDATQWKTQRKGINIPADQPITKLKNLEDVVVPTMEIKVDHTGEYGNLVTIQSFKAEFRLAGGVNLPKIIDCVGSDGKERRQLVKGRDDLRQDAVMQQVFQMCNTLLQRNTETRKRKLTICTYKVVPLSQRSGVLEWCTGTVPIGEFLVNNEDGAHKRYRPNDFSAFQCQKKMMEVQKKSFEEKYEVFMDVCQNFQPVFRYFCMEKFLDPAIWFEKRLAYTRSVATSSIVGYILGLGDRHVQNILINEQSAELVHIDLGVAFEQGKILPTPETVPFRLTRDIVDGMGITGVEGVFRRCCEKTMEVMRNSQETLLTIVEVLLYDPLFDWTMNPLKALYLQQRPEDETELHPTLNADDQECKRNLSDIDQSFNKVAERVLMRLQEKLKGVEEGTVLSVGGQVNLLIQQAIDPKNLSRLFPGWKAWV
inactive: erlotinib 0.02 | [1] -0.031 | [2] -0.02 | [3] -0.064 | [4] -0.052 | [5] -0.001 | [6] 0.043 | [7] -0.016 | [8] -0.042 | IRAK-1-4 Inhibitor I 0.007

CDC16 (UniProt Q13042)
UniProt Q13042, sequence (Q13042 whole entry, looked up): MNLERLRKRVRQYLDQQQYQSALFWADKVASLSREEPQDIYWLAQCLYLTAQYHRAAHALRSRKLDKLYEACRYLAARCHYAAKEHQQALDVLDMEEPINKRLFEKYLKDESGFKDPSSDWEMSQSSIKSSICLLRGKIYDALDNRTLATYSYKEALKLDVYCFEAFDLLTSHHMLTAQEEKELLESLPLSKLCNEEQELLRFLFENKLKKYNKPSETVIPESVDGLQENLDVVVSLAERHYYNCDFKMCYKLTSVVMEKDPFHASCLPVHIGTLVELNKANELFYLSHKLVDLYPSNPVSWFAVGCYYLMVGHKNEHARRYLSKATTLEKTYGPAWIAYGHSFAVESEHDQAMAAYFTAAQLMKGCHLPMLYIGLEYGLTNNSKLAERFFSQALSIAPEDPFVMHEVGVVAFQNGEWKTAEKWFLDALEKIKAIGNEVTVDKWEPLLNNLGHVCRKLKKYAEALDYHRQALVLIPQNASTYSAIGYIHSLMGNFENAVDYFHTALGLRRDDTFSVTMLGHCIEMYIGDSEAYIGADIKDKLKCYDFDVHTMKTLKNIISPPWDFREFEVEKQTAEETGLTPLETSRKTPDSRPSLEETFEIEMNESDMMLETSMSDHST
inactive: erlotinib -0.006 | [1] -0.067 | [2] -0.051 | [3] 0.031 | [4] -0.009 | [5] 0.006 | [6] 0.019 | [7] 0.027 | [8] -0.056 | IRAK-1-4 Inhibitor I -0.004

CDC45 isoform 3 (UniProt O75419)
inactive: erlotinib 0.035 | [1] -0.008 | [2] -0.065 | [3] 0.029 | [4] -0.005 | [5] -0.022 | [6] -0.017 | [7] -0.014 | [8] -0.004 | IRAK-1-4 Inhibitor I 0.066

CDC42EP4 (UniProt Q9H3Q1)
inactive: erlotinib 0.025 | [1] -0.053 | [2] -0.005 | [3] 0.017 | [4] -0.109 | [5] 0.007 | [6] 0.044 | [7] -0.069 | [8] 0.054 | IRAK-1-4 Inhibitor I -0.055

BCKDHB (UniProt P21953)
UniProt P21953, sequence (P21953 whole entry, looked up): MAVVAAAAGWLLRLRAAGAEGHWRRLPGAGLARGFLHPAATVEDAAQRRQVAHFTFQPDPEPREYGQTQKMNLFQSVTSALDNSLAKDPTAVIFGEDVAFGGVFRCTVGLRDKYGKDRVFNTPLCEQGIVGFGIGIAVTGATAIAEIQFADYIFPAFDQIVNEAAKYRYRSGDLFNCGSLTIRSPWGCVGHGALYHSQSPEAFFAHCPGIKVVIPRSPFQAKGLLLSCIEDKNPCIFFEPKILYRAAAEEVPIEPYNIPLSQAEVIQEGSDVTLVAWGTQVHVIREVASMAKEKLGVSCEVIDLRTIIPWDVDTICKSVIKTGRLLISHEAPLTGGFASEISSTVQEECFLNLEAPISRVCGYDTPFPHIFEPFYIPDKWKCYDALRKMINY
inactive: erlotinib 0.013 | [1] -0.034 | [2] 0.033 | [3] -0.089 | [4] 0.049 | [5] -0.098 | [6] -0.117 | [7] 0.065 | [8] -0.012 | IRAK-1-4 Inhibitor I 0.134

CAPN15 (UniProt O75808)
inactive: erlotinib 0.01 | [1] 0.187 | [2] -0.011 | [3] -0.028 | [4] -0.104 | [5] -0.05 | [6] 0.026 | [7] 0.019 | [8] 0.031 | IRAK-1-4 Inhibitor I 0.01

CHD1L (UniProt Q86WJ1)
inactive: erlotinib -0.017 | [1] 0.007 | [2] -0.028 | [3] 0.036 | [4] 0.031 | [5] -0.014 | [6] -0.054 | [7] -0.012 | [8] 0.013 | IRAK-1-4 Inhibitor I 0.003

CCDC186 (UniProt Q7Z3E2)
inactive: erlotinib -0.018 | [1] 0.026 | [2] 0.01 | [3] 0.007 | [4] -0.03 | [5] -0.009 | [6] -0.027 | [7] -0.039 | [8] 0.007 | IRAK-1-4 Inhibitor I 0.016

ATAD1 (UniProt Q8NBU5)
inactive: erlotinib 0.004 | [1] 0.046 | [2] -0.016 | [3] 0.027 | [4] -0.059 | [5] -0.041 | [6] 0.004 | [7] -0.029 | [8] 0.015 | IRAK-1-4 Inhibitor I 0.063

CEPT1 (UniProt Q9Y6K0)
UniProt Q9Y6K0, sequence (Q9Y6K0 whole entry, looked up): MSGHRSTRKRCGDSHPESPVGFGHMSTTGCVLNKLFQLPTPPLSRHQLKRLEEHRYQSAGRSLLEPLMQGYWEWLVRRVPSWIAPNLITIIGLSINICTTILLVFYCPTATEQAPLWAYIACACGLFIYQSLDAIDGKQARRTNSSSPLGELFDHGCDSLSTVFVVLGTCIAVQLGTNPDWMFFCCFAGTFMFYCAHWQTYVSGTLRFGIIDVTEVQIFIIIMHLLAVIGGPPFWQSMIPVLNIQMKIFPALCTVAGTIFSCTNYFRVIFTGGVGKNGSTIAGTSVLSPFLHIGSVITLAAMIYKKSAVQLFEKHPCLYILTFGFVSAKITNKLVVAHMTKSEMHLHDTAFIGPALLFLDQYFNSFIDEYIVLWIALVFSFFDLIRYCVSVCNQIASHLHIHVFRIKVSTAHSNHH
active: [2] -0.216
inactive: erlotinib 0.025 | [1] -0.005 | [3] 0.035 | [4] 0.032 | [5] -0.023 | [6] -0.015 | [7] 0 | [8] 0.081 | IRAK-1-4 Inhibitor I 0.072

Reference: the supplement of paper PMC10849652
